# ASM inhibitor: Inhibitors of Secretory Acid Sphingomyelinase (S-ASM): qHTS; placental ASM, HMU-PC fluorogenic substrate, 60 min; Potency, µM (titrated, usually from 57.5 µM), for the others: at the top dose activity change, negative = inhibition, actives largely listed as inhibitors; AID 504937, 2011; actives 0.006% (n = 340,000); note: potency is the fitted concentration of half-maximal effect
# Target sequence (P17405 47-631 limits assumed): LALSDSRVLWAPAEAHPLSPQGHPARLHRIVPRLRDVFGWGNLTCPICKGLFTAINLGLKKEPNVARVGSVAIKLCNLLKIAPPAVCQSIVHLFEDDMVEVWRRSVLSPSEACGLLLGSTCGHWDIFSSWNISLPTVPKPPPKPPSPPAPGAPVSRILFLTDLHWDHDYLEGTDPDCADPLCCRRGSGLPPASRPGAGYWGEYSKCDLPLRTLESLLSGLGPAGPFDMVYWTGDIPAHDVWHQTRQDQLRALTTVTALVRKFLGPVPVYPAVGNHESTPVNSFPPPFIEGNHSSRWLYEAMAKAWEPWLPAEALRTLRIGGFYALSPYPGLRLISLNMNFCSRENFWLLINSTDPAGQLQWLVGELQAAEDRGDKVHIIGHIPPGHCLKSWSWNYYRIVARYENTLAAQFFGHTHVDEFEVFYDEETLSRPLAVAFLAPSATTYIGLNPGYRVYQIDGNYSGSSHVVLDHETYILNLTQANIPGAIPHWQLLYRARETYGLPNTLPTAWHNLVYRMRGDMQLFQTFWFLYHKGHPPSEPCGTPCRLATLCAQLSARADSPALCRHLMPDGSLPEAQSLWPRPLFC
#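 HMU-PC0 cleavage (9 uM final) by human placental ASM, 60 min at 37 °C following 10 min compound exposure at RT; stopped at pH 10, fluorescence Ex 386/Em 447 nm.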
# SW480 rerep: A quantitative high throughput screen for small molecules that induce DNA re-replication in SW480 colon adenocarcinoma cells; SW480 DNA re-replication, Hoechst DNA content imaging, 48 h; Potency, µM (series often up to 46.1 µM), inactives show at the highest dose re-replication activation, usual class: activators; actives 1.8% (n = 340,000); note: potency is the fitted concentration of half-maximal effect; % of control where 0% means no effect; nearly all actives have a fitted effect of over 55% in size
#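 Treated cells incubate 48 hr (37 C, 5% CO2), are stained 40 min with Hoechst, and nuclear fluorescence is enumerated; a rise in nuclei with high DNA signal marks re-replication.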
# KB-3-1 cytotox: qHTS assay for MDR1-selective chemotherapeutics: Primary screen using the parental adenocarcinoma cell KB-3-1; Potency, µM (series often up to 46.1 µM), most hits filed as cytotoxic; AID 1347075, 2019; KB-3-1 viability, CellTiter-Glo ATP luminescence, 72 h; actives 1.4% (n = 400,000); note: potency is the fitted concentration of half-maximal effect; % is set by controls: 0 for no effect and ±100 for the full control effect; nearly all actives have a fitted effect of over 60% in size
#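 Cytotoxicity measured as CellTiter-Glo luminescence after 72 h at 37 C. Compound titrations were pinned onto drug-naive KB-3-1 parental adenocarcinoma cells grown in DMEM with 10% FBS, and normalized data fitted to concentration-response curves.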
# KB-V1 cytotox: qHTS assay for MDR1-selective chemotherapeutics: Primary screen using the drug-selected MDR subline cells KB-V1; KB-V1 MDR cells viability, CellTiter-Glo, 72 h; Potency, µM (highest dose often 46.1 µM), usual class: cytotoxic; actives 3.4% (n = 400,000); AID 1347076, 2019; note: potency is the fitted concentration of half-maximal effect; % is set by controls: 0 for no effect and ±100 for the full control effect; nearly all actives have a fitted effect of over 60% in size
#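 Cytotoxicity via CellTiter-Glo luminescence after 72 h compound exposure at 37 degrees C. Cells: drug-selected KB-V1 line, DMEM phenol-red free plus 10% FBS. Compounds tested at multiple concentrations; normalized data fitted to concentration-effect curves.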
# Giardia kill: Small Molecules that selectively kill Giardia lamblia: qHTS | Giardia lamblia trophozoite viability | activity change, % at 7.66 µM, hits read low | actives 0.15% (n = 340,000); in the data active = activity change below about -80%; inconclusive = between about -30% and that limit;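 note: parasites exposed to compound for two days anaerobically before the ATP read; % is set by controls: 0 for no effect and ±100 for the full control effect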
#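 Trophozoites 100 cells/well + cpd; 48 hrs, 37 deg C, anaerobic. ATPLite 1-Step added, 15-30 min RT, luminescence read (ATP-based viability).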
# MCF10A rerep: A quantitative high throughput screen for small molecules that induce DNA re-replication in MCF 10a normal breast cells; MCF 10A DNA re-replication, Hoechst nuclear intensity, 48 h; Potency, µM (doses to about 46.1 µM), for the others: top-dose activity, positive = re-replication, actives largely listed as activators; actives 2.9% (n = 350,000); note: potency is the fitted concentration of half-maximal effect; % of control where 0% means no effect; nearly all actives have a fitted effect of over 50% in size
# The depositor's hits bear a star; i = inactive; ? = inconclusive; . = not tested or not shown; [ ] = dose if it differs, or a comment. Hits are enriched below; roughly 6.9% of the tested compounds scored in any of these assays. Unless noted, calls come from the whole dose curve; as a rule, active = well fitted curve in the direction sought with a large enough effect; inconclusive = small, poorly fitted or top-dose-only effect, or another doubt; inactive = no such curve, though single readings can be large; an effect the other way counts as inactive or inconclusive.
SMILES,ASM inhibitor,SW480 rerep,KB-3-1 cytotox,KB-V1 cytotox,Giardia kill,MCF10A rerep
CC(=NCCc1c(C)[nH]c2ccc(OC(F)(F)F)cc12)C1=C(O)CC(c2ccccc2)CC1=O (configuration not stated),?,8.2µM*,4.61µM*,?,3.4,8.2µM*
FC(F)(F)c1ccc(/C=N/NC(=S)NC2CCCCC2)cc1,-4.0%,10.1%,i,i,-18.0,18.4µM*
Oc1ccc(Cl)cc1C1=Nc2ccccc2N=C(c2ccccc2)C1,.,.,i,i,.,.
CCOC(=O)C(C)Sc1nnc2c3ccccc3n(C)c2n1 (configuration not stated),-0.8%,-7.6%,i,i,-0.7,1.84µM*
Cc1ccc(NS(=O)(=O)c2ccc(C(=O)N3CCN(S(=O)(=O)c4ccccc4)CC3)cc2)cc1,-0.2%,25.9µM*,?,?,9.7,7.4%
O=C(Cn1ncc2ccsc2c1=O)N1CCN(c2ccc(F)cc2)CC1,.,.,i,i,.,.
Cc1cccc2c1Sc1ccc(Cl)cc1CC2N1CCNCC1 (configuration not stated),-17.0%,28.7%,?,?,19.8,11.6µM*
COC(=O)c1ccc(OCC2c3cc(OC)c(OC)cc3CCN2C(=O)c2ccccc2C)cc1 (configuration not stated),.,.,i,i,.,.
CCOC(=O)C1(C)CCCN(C(=O)c2ccc(C)c(F)c2)C1 (configuration not stated),.,.,i,i,.,.
O=C(Nc1nc2ccccc2s1)c1cc2c(s1)-c1ccccc1OC2,i,6.51µM*,i,i,-11.7,?
O=C(Nc1ccc(S(=O)(=O)NCc2ccccc2)cc1)c1ccc(Br)o1,-5.6%,-3.0%,i,i,11.4,1.0%
CCn1c(=O)c2cc(C(=O)NCCc3ccc(OC)c(OC)c3)sc2c2ccccc21,.,.,i,?,.,.
CN1CCCC1CCNc1ncnc2ccc(-c3ccc4c(c3)OCO4)cc12 (configuration not stated),.,.,i,?,.,.
CC(=O)c1cccc(NC(=O)CCc2nnc3ccc(N4CCOCC4)nn23)c1,1.1%,-8.2%,i,?,-4.4,-1.6%
O=C(O)CSc1cc(C(F)(F)F)nc(-c2ccccn2)n1,-1.3%,-2.5%,i,i,-19.9,10.6%
Cc1sc2nc(C)n(/N=C/N(C)C)c(=O)c2c1C,8.4%,14.6µM*,i,i,-13.3,0.3%
C1CCN2C[C@@H]3C[C@@H](CN4CCCC[C@H]34)[C@H]2C1,.,-0.1%[20.6 µM],.,.,.,-0.3%[20.6 µM]
Oc1ccccc1C1SC(c2ccccc2O)SC(c2ccccc2O)S1 (configuration not stated),-13.1%,?,?,i,-29.0,6.51µM*
Cc1cc(/C=C2\SC(=S)N(Cc3ccco3)C2=O)c(C)n1-c1ccccc1,-2.3%,-1.6%,i,i,-20.8,5.8µM*
COc1cc2nc(CC(C)C)n(NC(=O)c3ccccc3)c(=O)c2cc1OC,-3.1%,-4.1%,i,7.31µM*,1.9,0.8%
COc1ccc(-c2sc3cc(OC)ccc3c2-c2ccc(OCCN3CCOCC3)cc2)cc1,-28.6%,?,i,i,-19.8,3.66µM*
O=C(CC1S/C(=N/N=C/c2cccs2)NC1=O)Nc1ccc(Cl)cc1 (configuration not stated),-1.7%,0.9%,i,i,5.6,-2.7%
CC(Sc1oc(-c2cccs2)nc1S(=O)(=O)c1ccccc1)c1ccccc1 (configuration not stated),.,.,i,i,.,.
CN(C(=O)c1oc(=O)c2ccccc2c1-c1ccccc1)c1cccc(Cl)c1,.,.,i,i,.,.
Cc1ccc(Cn2c(C(=O)O)c(CNC3CCCCC3)c3ccc(C)cc32)cc1,.,.,i,i,.,.
SMILES,ASM inhibitor,SW480 rerep,KB-3-1 cytotox,KB-V1 cytotox,Giardia kill,MCF10A rerep
CC(=O)[C@@H]1[C@@H](C(=O)c2ccccc2)[C@]2(C(=O)Nc3ccccc32)[C@H]2C=Cc3cc(F)ccc3N12,2.0%,?,?,?,13.3,20.6µM*
O=C(OCn1ncc(Br)c(Br)c1=O)c1ccc(F)cc1,-0.2%,4.11µM*,3.26µM*,5.17µM*,-13.3,4.61µM*
COc1cccc(NC(=O)N2CCN3CCCCC3C2)c1 (configuration not stated),.,.,i,i,.,.
Nc1c(Cl)ncnc1N/N=C/c1ccc2ccccc2n1,-1.2%,0.259µM*,20.6µM*,i,-6.8,20.6µM*
Cc1ccc(N2CCN(S(=O)(=O)c3ccc4c(c3)CC(=O)N4)CC2)cc1,.,.,i,i,.,.
COc1ccc(NC(C)C(=O)Nc2ccc(C#N)cc2)cc1Cl (configuration not stated),-7.6%,-8.8%,i,20.6µM*,22.4,7.0%
COc1ccc(C(=O)N(Cc2ccco2)Cc2cccs2)cc1,.,.,.,.,15.4,.
CCC1(c2ccc(F)cc2)NC(=O)NC1=O (configuration not stated),-3.3%,-2.5%,i,i,2.5,-9.7%
CCOC(=O)N1CCN(c2c(NCc3ccc(Cl)cc3)c(=O)c2=O)CC1,0.2%,6.51µM*,10.3µM*,i,4.3,10.3µM*
CCOC(=O)c1c(-n2cnnn2)sc2c1CCCC2,0.7%,0.9%,i,i,8.7,2.6%
COc1cc2c(cc1OC)/C(=C/c1ccc(Br)cc1)C(=O)OC2,-24.7%,?,20.6µM*,?,-0.7,?
COc1cc(Br)c(CN2C(=O)NC3(CCCCCC3)C2=O)cc1OC,5.1%,12.4%,i,6.51µM*,-11.1,-0.4%
CN(C)c1ccc(NC(=S)c2ccccn2)cc1,-4.6%,?,14.6µM*,?,?,-3.1%
COc1ccc(C2=NOC(C(=O)NCc3cccnc3)C2)cc1OC (configuration not stated),5.6%,?,?,?,-17.5,?
CCCc1nc2sc3c(SCC(=O)NCc4ccco4)ncnc3c2c2c1CCC2,-15.2%,14.6µM*,?,11.6µM*,3.1,9.2µM*
CCN1CCN(Cc2c(O)ccc3oc(C)c(C(=O)Nc4cccc(Cl)c4C)c23)CC1,.,.,i,i,.,.

# Assay outcomes as filed in PubChem.
